Sampled rows, rich in hits. Any-hit rate of the full collection: about 1.3%.
gsp ag: qHTS for Agonist of gsp, the Etiologic Mutation Responsible for Fibrous Dysplasia/McCune-Albright Syndrome: qHTS; Potency, µM (top dose mostly 76.9 µM), inactives show top-dose activation (cAMP increase), actives largely listed as activators; AID 624287, 2012; gsp mutant cells, cAMP HTRF, 30 min; actives 0.13% (n = 340,000); active = well fitted activation curve with a large enough effect; inconclusive = small, poorly fitted or top-dose-only effect, or another doubt; inactive = no such curve, though single readings can be large or run the other way; cell line not stated here;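 note: phosphodiesterase inhibitor Ro 20-1724 added with compounds to block cAMP breakdown; potency is the fitted concentration of half-maximal effect; nearly all actives have a fitted effect of over 60% in size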
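Cells in DMEM/10% FBS with G418 were pretreated with compounds in DMSO plus […] (300 uM stock) for 30 min at 37C. cAMP was measured by HTRF (cAMP-d2 plus anti-cAMP antibody-K) after 30 min at room temperature.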
TSHR antag: Antagonists of the Thyroid Stimulating Hormone Receptor: HTS campaign; Thyrotropin receptor (Homo sapiens), P16473; TSHR-expressing cells, TSH-stimulated cAMP HTRF, 2 h; active compounds read low; activity change, negative = inhibition, % at 11.5 µM; actives 0.2% (n = 330,000); AID 504810, 2011;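 active = activity change below a set negative limit, meaning inhibition stronger than a set level, cut at about -70% in these data; inconclusive = activity change between two set negative limits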; note: % is set by controls: 0 for no effect and ±100 for the full control effect
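Antagonism was scored as loss of TSH-driven cAMP in TSHR cells, stimulated with 4nM TSH (EC80) for 2 hours at 37 deg C and detected by homogeneous HTRF competition immunoassay.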
Akt phos inh: HTS Assay for Inhibitors of Akt Phophorylation: Primary Screen; activity change, % for hits at 50 µM; Neuro2A IGF-stimulated pAkt S473 HTRF, 20 min; active compounds read low; AID 651550, 2012; actives 0.32% (n = 360,000); in the data active = activity change below about -80%; inconclusive = mostly about -51% to -80%; note: % is set by controls: 0 for no effect and ±100 for the full control effect
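Neuro2A cells (4,500/well, DMEM with 0.5% FBS) were treated with compound at a single 50 µM final concentration, stimulated with 6 nM IGF for 20 min at 37 °C, and lysed. Phospho-Akt Ser473 was read by HTRF as 665/615 ratio ×10^4.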
gsp antag: qHTS for Antagonists of gsp, the Etiologic Mutation Responsible for Fibrous Dysplasia/McCune-Albright Syndrome: qHTS; gsp-mutant cells, cAMP HTRF, 30 min; actives 0.4% (n = 340,000); Potency, µM (top dose mostly 76.9 µM), for the others: top-dose activity change, negative = inhibition, most hits filed as inhibitors; calls by dose curve; cell line not stated here;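 note: intracellular cAMP measured with PDE inhibitor Ro 20-1724 present during compound exposure; potency is the fitted concentration of half-maximal effect; % is set by controls: 0 for no effect and ±100 for the full control effect; nearly all actives have a fitted effect of over 65% in size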
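Cells in G418 medium, seeded 16-24 h, 37C; buffer exchange to DPBS + 1 mM CaCl2, 0.5 mM MgCl2, 0.05% BSA; cpds in DMSO + […] (300 uM stock), 30 min 37C; HTRF cAMP detection.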
RXFP1 antagonist: qHTS Assay for Antagonists of the Relaxin Receptor RXFP1 | HEK293-RXFP1, relaxin-stimulated cAMP HTRF, 30 min; active compounds read low | activity change, negative = inhibition, % at 57.5 µM | Relaxin receptor 1 (Homo sapiens), Q9HBX9 | actives 0.59% (n = 350,000) | AID 1259400, 2018;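 active = activity change of -60% or lower, but not beyond a set lower limit; inconclusive = change between -60% and -40%, or beyond the set limit; inactive = change above -40%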; note: % is set by controls: 0 for no effect and ±100 for the full control effect
Target sequence (Q9HBX9 whole entry, looked up): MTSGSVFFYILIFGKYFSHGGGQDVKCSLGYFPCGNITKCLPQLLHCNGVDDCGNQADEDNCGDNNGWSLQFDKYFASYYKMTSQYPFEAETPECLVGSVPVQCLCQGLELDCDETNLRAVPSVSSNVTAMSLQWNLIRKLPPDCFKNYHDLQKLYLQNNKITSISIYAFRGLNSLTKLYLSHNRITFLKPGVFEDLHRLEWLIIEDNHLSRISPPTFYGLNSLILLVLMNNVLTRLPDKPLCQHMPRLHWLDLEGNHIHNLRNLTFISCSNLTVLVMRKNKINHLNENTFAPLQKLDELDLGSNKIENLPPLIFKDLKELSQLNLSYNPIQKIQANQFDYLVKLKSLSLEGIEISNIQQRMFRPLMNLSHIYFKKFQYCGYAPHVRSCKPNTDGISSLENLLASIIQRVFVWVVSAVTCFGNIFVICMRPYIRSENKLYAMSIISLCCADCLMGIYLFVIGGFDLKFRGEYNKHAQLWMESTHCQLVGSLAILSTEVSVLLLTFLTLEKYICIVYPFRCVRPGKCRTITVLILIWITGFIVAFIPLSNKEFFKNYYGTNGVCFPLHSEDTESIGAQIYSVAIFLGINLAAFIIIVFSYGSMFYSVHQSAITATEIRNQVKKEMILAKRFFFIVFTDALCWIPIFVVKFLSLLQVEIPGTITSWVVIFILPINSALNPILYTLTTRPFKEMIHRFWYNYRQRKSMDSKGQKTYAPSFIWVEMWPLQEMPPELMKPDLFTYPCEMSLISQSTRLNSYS
RXFP1 ag: qHTS Assay for Agonists of the Relaxin Receptor RXFP1; actives 0.3% (n = 370,000); HEK293T-RXFP1 cAMP TR-FRET, 30 min; response scale: percent of porcine relaxin response, buffer zero; Potency, µM (titrated, usually from 57.5 µM), inactives show top-dose activation, actives largely listed as activators; active = well fitted activation curve with a large enough effect; inconclusive = small, poorly fitted or top-dose-only effect; note: potency is the fitted concentration of half-maximal effect; % is set by controls: 0 for no effect and ±100 for the full control effect; nearly all actives have a fitted effect of over 60% in size
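HEK293T cells stably expressing RXFP1 were pretreated with the PDE4 inhibitor Ro 20174, exposed to compounds for 30 min at 37C, lysed, and cAMP was read by TR-FRET. Data normalized to buffer (basal) and 29 nM porcine relaxin (100%).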
* = called active by the depositor; i = inactive; u = inconclusive; x = not tested or not shown; [ ] = dose if it differs, or a comment.

SMILES	gsp ag	TSHR antag	Akt phos inh	gsp antag	RXFP1 antagonist	RXFP1 ag
CCOc1ccc(NC(=O)C(=O)NCCN2CCN(C(=O)c3ccc(C)cc3)CC2)cc1	0.9%	-11.3	i	-0.4%	3.0	-0.9%
O=C1C(=O)N(CCCN2CCOCC2)C(c2ccc(F)cc2)/C1=C(\O)c1ccc2c(c1)OCCO2 (stereo unspecified)	31.6µM*	37.5	i	39.4%	13.9	u
COc1ccc(OCC(=O)N2CCN(c3nnc(-c4ccccc4)c4ccccc34)CC2)cc1	13.2%	-10.0	i	39.8µM*	12.7	2.4%
COc1cc(C2/C(=C(\O)c3ccc4c(c3)CC(C)O4)C(=O)C(=O)N2CCCn2ccnc2)cc(OC)c1OC (stereo unspecified)	38.6%	6.2	i	12.5%	-6.7	4.9%
Cc1cc(-c2ccccc2)nc(N/N=C/c2ccc(O)cc2)n1	0.6%[15.4 µM]	-10.8	i	-15.3%	-77.3*	-1.6%
Cc1cccc(N2CCN(C(=O)c3nn(C)c4c3CSc3ccccc3-4)CC2C)c1 (stereo unspecified)	x	x	x	x	-37.1	-3.6%
COc1ccccc1-c1cc(-c2ccccc2)nc(SC(C(N)=O)c2ccccc2)c1C#N (stereo unspecified)	u	36.8	-90.6%*	10.1%	-5.3	8.1%
CCS(=O)(=O)c1nc(S(=O)(=O)c2ccc(Cl)cc2)c(N2CCN(C)CC2)s1	u	52.7	i	10.5%	21.5	-1.0%
Cc1nc2ccccn2c1/C(O)=C1\C(=O)C(=O)N(CCCn2ccnc2)C1c1ccncc1 (stereo unspecified)	17.8µM*	10.2	i	13.5%	22.3	5.4%
O=[N+]([O-])c1ccc(N/N=C/c2ccc(O)c(O)c2O)c(S(=O)(=O)N2CCOCC2)c1	14.5%[15.4 µM]	5.6	i	u	-85.0*	1.3%
Cc1[nH]c2ccccc2c1C(=O)COC(=O)c1nccnc1N	31.1%	-1.9	i	-9.6%	-66.3*	0.5%
O=C(C[C@@H]1C[C@H]2c3cc(NC(=O)C4CCC4)ccc3O[C@H]2[C@@H](CO)O1)NCc1ccc(-c2ccccc2)cc1	31.6µM*	x	i	x	-2.9	x
CN(c1ncnc2c1c(-c1ccccc1)cn2-c1ccc(F)cc1)C1CCCCC1	x	x	x	x	5.7	1.8%
CCOC(=O)C1CCN(C2=NC(=O)/C(=C/c3ccc(Cl)cc3)S2)CC1	44.8%	-9.6	i	-5.9%	-29.4	-2.7%
CCCc1cc(C(=O)N/N=C/c2ccc(CC)s2)c2ccccc2n1	-7.0%	11.6	-117.6%*	-8.3%	-6.5	-1.2%
CC1CCN(c2nnc(-c3ccccc3)c3ccccc23)CC1	3.1%[15.4 µM]	-14.6	i	u	-13.0	3.4%
O=C(CSc1ccc(Cl)cc1)N1CCC(c2nc3ccccc3s2)CC1	-17.6%	-38.6	i	31.6µM*	-10.6	-2.9%
Cc1ccc(S(=O)(=O)N(C)C)cc1NC(=O)CSc1nncs1	-6.3%[15.4 µM]	6.1	i	0.5%	-21.6	7.6%
CC(=O)N1c2ccc(S(=O)(=O)NCC3CCC(C(=O)Nc4cccc(C)c4)CC3)cc2CC1C (stereo unspecified)	x	x	x	x	-7.3	2.0%
Cc1ccc2c(C)c(C(=O)NCCN3CCCC(O)C3)oc2c1C (stereo unspecified)	-11.4%	4.6	x	5.4%	-111.8*	1.6%
COC(=O)c1ccc(CNC(=O)CSc2nnc(COc3ccccc3)n2C)o1	22.2%	-6.5	-109.9%*	-4.3%	-1.0	1.7%
c1ccc(SSc2ccccn2)nc1	-4.4%[15.4 µM]	x	i	0.5%	-66.5*	x
CC1CCCCN1C(=O)CN1C(=O)CSc2ccc(S(=O)(=O)N3CCOCC3)cc21 (stereo unspecified)	3.8%	4.5	i	-4.9%	12.5	4.7%
Cc1[nH]c2ccccc2c1C(=O)COC(=O)c1ccccc1O	-3.9%[15.4 µM]	-1.8	i	u	-19.8	x
O=C(CCCN1C(=O)c2cccc3cccc(c23)C1=O)N1CCN(c2ccccc2O)CC1	18.1%	-34.1	i	10.4%	-1.1	2.0%
SMILES	gsp ag	TSHR antag	Akt phos inh	gsp antag	RXFP1 antagonist	RXFP1 ag
CC(=O)c1ccc(N2CCN(C(=O)CCCn3c(=O)[nH]c4ccc(Br)cc4c3=O)CC2)cc1	19.9%	-14.2	i	35.5µM*	-5.0	-0.4%
CCC(CC)c1nnc(NC(=O)C2CC(=O)N(C3CCCC3)C2)s1 (stereo unspecified)	23.2%	-13.7	i	7.4%	-13.2	-0.1%
Cc1ccc(-c2nnc(N3CCN(C(=O)COc4cccc(C)c4)CC3)c3ccccc23)cc1	0.1%[15.4 µM]	-3.6	i	u	-17.6	-2.0%
CCCOc1ccc(CC(=O)NCC2(c3ccccc3)CCOCC2)cc1OC	-0.1%	0.5	-116.8%*	-10.9%	1.9	-3.6%
CCc1ccc(OCC(=O)NC2CC(C)(C)NC(C)(C)C2)cc1	21.4%	-20.8	i	6.3%	-4.3	2.6%
Cc1ccc(C)c(NC(=O)c2cc3c([nH]c4ccccc43)c(C)n2)c1	u	16.7	-101.3%*	11.5%	0.1	17.7%
CCOc1cnn(-c2cc(Oc3ccc(C)cc3)ncn2)c(=O)c1Cl	-1.0%	-10.8	i	3.2%	-10.1	2.4%
CCN(CC)S(=O)(=O)c1cccc(C(=O)Nc2nc3cc4c(cc3s2)OCCO4)c1	-37.9%	-78.5*	i	-15.1%	-14.1	1.8%
COc1ccc(OC)c(S(=O)(=O)NCC(=O)NC2CCCCCC2)c1	-1.9%	10.6	i	8.0%	4.0	-2.4%
O=C(Nc1ccccn1)C(c1ccccc1)c1ccccc1	24.0%	x	i	x	-2.3	x
COc1ccnc2c1c(=O)n(Cc1cccc(Cl)c1)c(=O)n2C	25.0%	-7.3	i	-0.8%	-5.6	3.0%
CN(C/C=C/c1ccccc1)Cc1cccc2ccccc12	x	-1.1	i	-12.7%	-69.2*	0.1%
CCOc1cc(C)c(-c2onc(C(F)(F)F)c2-c2csc(C)n2)c(O)c1	5.1%	-5.8	i	u	-84.1*	3.3%
Cc1cc(C)nc(N/N=C/C2=C(N3CCOCC3)C(=C/c3ccccc3)/CC2)n1	7.3%	47.5	i	28.2µM*	14.3	1.7%
Cc1ccc2c(c1)cc1c(=O)n(Cc3ccc(Cl)cc3)nc(C)n12	x	x	x	x	x	-0.9%
CCc1ccccc1NC(=O)c1cnc2sc(N3CCCC3)nn2c1=O	x	x	x	x	-2.8	u
